# According to the antibiotic and cytotoxicity screens of Wong et al. (2023):
# Among all 39,000 compounds or so, about 3,300 (8.5%) were called active. The list comes from a sample in which actives are over-represented; it also holds similar structures and randomly drawn compounds.
# System: HepG2
# Test: cytotoxicity call (relative viability < 0.9)
# Conditions: 10 µM
row,SMILES,cytotoxicity call
1,C[C@H](CO)N1C[C@H](C)[C@H](CN(C)C(=O)Nc2ccc(C(F)(F)F)cc2)Oc2c(NS(=O)(=O)c3ccc(Cl)cc3)cccc2C1=O,active
2,C[C@@H]1CCCCO[C@H](CN(C)Cc2ccc(Cl)c(Cl)c2)[C@@H](C)CN([C@@H](C)CO)C(=O)c2cc(NS(=O)(=O)c3ccc(Cl)cc3)ccc2O1,active
3,COc1ccc(S(=O)(=O)Nc2ccc3c(c2)CC(=O)N([C@H](C)CO)C[C@@H](C)[C@H](CN(C)S(=O)(=O)c2ccc(C)cc2)O3)cc1,inactive
4,NCCCC[C@@H](N)C(=O)N[C@@H](Cc1ccc(O)cc1)C(=O)N[C@@H](CCCCN)C(=O)O,inactive
5,O=C(C[C@@H]1C[C@@H]2c3cc(NC(=O)C4CCOCC4)ccc3O[C@@H]2[C@H](CO)O1)NCc1cc(F)ccc1F,inactive
6,NCCNc1cccc2ccccc12,inactive
7,COCCNC(=O)C[C@@H]1CC[C@@H]2[C@H](COC[C@@H](O)CN2S(=O)(=O)c2ccccc2C)O1,inactive
8,COCC(=O)Nc1ccc2c(c1)C(=O)N(C)C[C@H](OC)[C@@H](C)CN(C(=O)Cc1ccccn1)[C@H](C)CO2,active
9,CC(C)NC(=O)Nc1cccc2c1O[C@H](CN(C)S(=O)(=O)c1ccccc1)[C@@H](C)CN([C@H](C)CO)C2=O,inactive
10,NCCN1CCO[C@@H](CC(=O)Nc2cc(Cl)cc(Cl)c2)C1=O,inactive
11,C[C@H]1CN([C@@H](C)CO)C(=O)c2cccc(NC(=O)C3CCOCC3)c2O[C@H]1CN(C)Cc1ccc(-c2ccccc2)cc1,inactive
12,C[C@@H]1CN([C@@H](C)CO)C(=O)c2cc(NC(=O)NC3CCCCC3)ccc2O[C@@H](C)CCCCO[C@@H]1CN(C)S(=O)(=O)c1ccc(Cl)cc1,inactive
13,C[C@@H]1CCCCO[C@@H](CN(C)C(=O)Nc2ccc(F)cc2)[C@H](C)CN([C@H](C)CO)C(=O)c2cc(NC(=O)C3CCCCC3)ccc2O1,inactive
14,C[C@H]1CN([C@@H](C)CO)C(=O)c2cc(NC(=O)CCCN(C)C)ccc2O[C@H]1CN(C)Cc1ccccc1,inactive
15,C[C@H]1CN([C@@H](C)CO)C(=O)c2cccc(NC(=O)C3CCCCC3)c2O[C@H]1CN(C)S(=O)(=O)c1cn(C)cn1,inactive
16,C[C@@H]1CN([C@H](C)CO)C(=O)c2cccc(NS(=O)(=O)c3cn(C)cn3)c2O[C@H]1CN(C)Cc1ccc2c(c1)OCO2,inactive
17,C[C@H](CO)N1C[C@H](C)[C@@H](CN(C)C(=O)Nc2ccc(C(F)(F)F)cc2)Oc2ccc(NS(=O)(=O)c3ccc(Cl)cc3)cc2C1=O,inactive
18,C[C@H](CO)N1C[C@H](C)[C@H](CN(C)C(=O)c2ccccn2)Oc2cc(C#Cc3ccc(F)cc3)ccc2S1(=O)=O,inactive
19,C[C@@H]1CN([C@@H](C)CO)C(=O)c2cc(NC(=O)Nc3cccc4ccccc34)ccc2O[C@@H]1CN(C)Cc1ccc(C(=O)O)cc1,inactive
20,Cc1noc(C)c1NC(=O)N[C@@H]1C=C[C@@H](CC(=O)NCCCN(C)C)O[C@H]1CO,inactive
21,Cc1noc(C)c1S(=O)(=O)N(C)C[C@H]1OCc2cn(nn2)CCCC(=O)N([C@H](C)CO)C[C@@H]1C,inactive
22,O=C(C[C@@H]1CC[C@@H]2[C@H](COC[C@H](O)CN2S(=O)(=O)c2ccc(Oc3ccccc3)cc2)O1)NC1CCC1,inactive
23,C=CCSC1=N[C@@]2(COCc3ccc(OC)cc3)Oc3ccccc3[C@H]([C@H]2CO[Si](C)(C)C(C)(C)C)N1C(=O)c1ccccc1,inactive
24,C[C@@H]1CCCCO[C@@H](CN(C)Cc2ccccc2)[C@@H](C)CN([C@H](C)CO)C(=O)c2cc(NC(=O)NC3CCCCC3)ccc2O1,inactive

row,SMILES,cytotoxicity call
1,C[C@@H]1CN([C@H](C)CO)S(=O)(=O)c2ccc(C#CC3CCCC3)cc2O[C@@H]1CN(C)C(=O)Cc1ccncc1,inactive
2,CCO[C@H]1OC(C(N)=O)=C[C@@H](C)[C@@H]1CCCO,inactive
3,Cc1noc(C)c1NC(=O)Nc1ccc2c(c1)C(=O)N([C@@H](C)CO)C[C@@H](C)[C@@H](CN(C)Cc1ccc3c(c1)OCO3)OCCCC[C@H](C)O2,inactive
4,C[C@H](CO)N1C[C@H](C)[C@H](CN(C)S(=O)(=O)c2ccc(F)cc2)Oc2ncc(C#Cc3cccc(F)c3)cc2C1=O,active
5,C[C@H](CO)N1C[C@H](C)[C@@H](CN(C)CC2CCCCC2)OCCCC[C@H](C)Oc2ccc(NC(=O)Nc3ccccc3)cc2C1=O,inactive
6,COc1ccc(S(=O)(=O)Nc2cccc3c2O[C@@H](CN(C)Cc2ccc(-c4ccccc4)cc2)[C@H](C)CN([C@H](C)CO)C3=O)cc1,inactive
7,C[C@H]1CN([C@@H](C)CO)S(=O)(=O)c2ccc(-c3cccc(C#N)c3)cc2O[C@@H]1CN(C)C(=O)c1ccncc1,inactive
8,C[C@@H]1CN([C@H](C)CO)C(=O)c2cc(NS(=O)(=O)c3cccs3)ccc2O[C@H]1CN(C)Cc1ccc(Oc2ccccc2)cc1,inactive
9,COc1cc([C@H]2OC[C@@H]3[C@H]2CO[C@H]3c2cc(OC)c(O[C@@H]3O[C@H](CO)[C@@H](O)[C@H](O)[C@H]3O)c(OC)c2)cc(OC)c1OC,inactive
10,COCCOC(=O)N1C(=O)[C@@]2(c3cc(C#CC4(O)CCCCCC4)ccc31)[C@H](c1ccc(OCCO)cc1)N1[C@H](c3ccccc3)[C@H](c3ccccc3)OC(=O)[C@H]1[C@@H]2C(=O)N1CCN(c2ncccn2)CC1,inactive
11,Cc1noc(C)c1NC(=O)Nc1ccc2c(c1)C(=O)N([C@@H](C)CO)C[C@@H](C)[C@H](CN(C)C(=O)Nc1ccc3c(c1)OCO3)OCCCC[C@H](C)O2,inactive
12,C[C@@H]1CN([C@H](C)CO)C(=O)Cc2cc(NC(=O)C3CCCCC3)ccc2O[C@H]1CN(C)S(C)(=O)=O,inactive
13,OC[C@H]1O[C@@H](O[C@@H]2[C@@H](O)[C@H](O)[C@H](O[C@@H]3[C@@H](O)[C@H](O)[C@H](O)O[C@@H]3CO)O[C@@H]2CO)[C@@H](O)[C@@H](O)[C@@H]1O,inactive
14,COc1ccc(NC(=O)N(C)C[C@H]2OCCCC[C@H](C)Oc3ccc(NC(=O)Nc4ccc(F)cc4)cc3C(=O)N([C@@H](C)CO)C[C@H]2C)cc1,inactive
15,Cc1noc(C)c1NC(=O)Nc1ccc2c(c1)C(=O)N([C@H](C)CO)C[C@H](C)[C@H](CN(C)S(=O)(=O)c1ccc(Cl)cc1)OCCCC[C@@H](C)O2,inactive
16,C=C[C@@H]1C[C@]1(NC(=O)[C@@H]1C[C@@H]2CN1C(=O)[C@H](C(C)(C)C)NC(=O)O[C@@H]1C[C@H]1CCCCCc1nc3ccc(OC)cc3nc1O2)C(=O)NS(=O)(=O)C1CC1,inactive
17,C=CCOC(=O)N(C)C[C@H]1OCCCC[C@H](C)Oc2ccc(NC(=O)Nc3ccccc3)cc2C(=O)N([C@@H](C)CO[Si](C)(C)C(C)(C)C)C[C@H]1C,active
18,Cc1ccc(S(=O)(=O)N(C)C[C@@H]2OCCCC[C@H](C)Oc3ccc(NS(=O)(=O)c4ccc(F)cc4)cc3C(=O)N([C@@H](C)CO)C[C@H]2C)cc1,active
19,COc1ccc(NC(=O)Nc2ccc3c(c2)C(=O)N([C@H](C)CO)C[C@H](C)[C@H](CN(C)Cc2ccc(C(F)(F)F)cc2)OCCCC[C@@H](C)O3)cc1,inactive
20,C[C@@H]1CCCCO[C@H](CN(C)Cc2ccccc2)[C@H](C)CN([C@H](C)CO)C(=O)c2cc(NC(=O)c3ccccc3)ccc2O1,inactive
21,O=C(C[C@@H]1CC[C@@H]2[C@H](COC[C@@H](O)CN2S(=O)(=O)c2ccccc2F)O1)N1CCC(Cc2ccccc2)CC1,inactive
22,C[C@H]1CN([C@@H](C)CO)C(=O)c2cccc(NC(=O)c3nc4ccccc4s3)c2O[C@H]1CN(C)C(=O)Nc1ccc(C(F)(F)F)cc1,active
23,O=C(Nc1ccc2c(c1)[C@H]1C[C@H](CC(=O)N3CCc4ccccc4C3)O[C@@H](CO)[C@H]1O2)C1CCOCC1,inactive
24,C[C@H]1CN([C@@H](C)CO)C(=O)Cc2cc(NC(=O)Nc3ccc(F)cc3)ccc2O[C@@H]1CN(C)Cc1ccc(-c2ccccc2)cc1,active
